Screening results: PubChem, National Center for Advancing Translational Sciences (NCATS)
The sample as a whole holds a higher share of hits than the screen did.
KDM5B inhibitor – KDM5B demethylase inhibition. KDM5B demethylase, FDH-coupled NADH fluorescence (FDH is formaldehyde dehydrogenase). Potency, µM (titrated, usually from 57.7 µM), hits mostly inhibitors. 220,000 tested, 2.6% active; active = well fitted inhibition curve with a large enough effect; also: 0% is about no effect; nearly all actives have a fitted effect of over 70% in size
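KDM5BΔAP (200 nM final) in 50 mM HEPES pH 7.5, 0.01% Tween-20 was preincubated 10 min at RT with compound over a concentration range. Substrate mix (H3K4me3 12.5 µM, α-KG 25 µM, Fe²⁺, ascorbate, NAD⁺, FDH) was added, and NADH fluorescence change over 30 min gave dose-response curves.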
Active calls of the source: *; i = inactive. Potency is read from the fitted curve at half-maximal effect.

SMILES	KDM5B inhibitor
OC[C@@H]1CN(c2ccc(-c3nc(-c4cccc(C(F)(F)F)c4)no3)cn2)C[C@H]1CO	28µM*
Cc1cc(CN2CCC3(CC2)CN(c2ncccn2)CC3CO)n(C)n1 (stereo not given)	32µM*
CC#CCn1cc2c3c(cccc31)[C@H](CC(C)C)N[C@H](C(=O)N1CCN(CCOC)CC1)C2	28µM*
CN(C)CCNC(=O)c1cc(-c2ccccn2)nc2ccccc12	i
CCOc1ccccc1NC(=O)CSc1nnc2c3cc(-c4ccc(Cl)cc4)nn3ccn12	i
Cc1ccc(C(=O)NCCC(=O)N2CCCC2)c(C)c1	i
CCN1CC(C(=O)N2CCN(Cc3cc(OC)ccc3OC)CC2)CC1=O (stereo not given)	i
CN(Cc1ccsc1)C(=O)CCc1ccccc1	i
COc1cccc(-c2ncc3c(n2)OCCN(c2ccccc2)C3=O)c1	28µM*
CN(C)C(=O)c1ccc2c(c1)n(Cc1ccc(F)cc1)c(=O)c1ccnn12	28µM*
CC(NC(=O)C1CCCC1)c1ccc(C(F)(F)F)cc1 (stereo not given)	i
CCCC(=O)N1Cc2ccccc2CC2(CCCCN2C)C1 (stereo not given)	i
CC(=O)Nc1ccc(OCC(=O)N2CCc3ccccc3C2)cc1	i
O=C(Nc1ccc(Cl)cc1)c1nc2c(o1)CCN(Cc1ccc3c(c1)CCO3)CC2	32µM*
Cc1ccc(NC(=O)CSc2nc3cc([N+](=O)[O-])ccc3o2)cc1C	i
O=C(CN1CC2CC(C1)[C@H]1CCCC(=O)N1C2)NC1CCN(Cc2ccccc2)CC1 (stereo not given in full)	i
COc1ccccc1N1CCN(Cc2cc(=O)oc3ccc(Cl)cc23)CC1	i
O=C(Nc1ccccc1O)c1cc(-c2ccccc2)nc2ccccc12	i
C=CCNC(=O)C(NC(=O)c1ccc(OC)cc1)C1CCN(C(=O)C2CC2)CC1 (stereo not given)	i
CCCc1nnc(C[C@@H]2C[C@@H](C(C)C)[C@H](CNCc3cccnc3)C=C2C)o1	i
Cc1nc(SCc2nc(-c3cccc(Cl)c3)oc2C)[nH]c(=O)c1C	i
Cc1ccccc1NC(=O)CSc1nc2c(cc1C#N)CCCC2	i
CN1CCN(c2cc(=O)c3ccnc(-c4ccnn4C)c3o2)CC1	40µM*
CN1CCOc2c(C(=O)NCc3cnn(C)c3)cc(-c3ccc(CO)cc3)cc21	20µM*
S=C(NCc1cccs1)NCC1CCCCC1	i
SMILES	KDM5B inhibitor
CN1C(=O)c2cccn2CC1C(=O)N1CCCC1 (stereo not given)	i
Cc1cccc2ncc(C(=O)N3CC[C@H](CO)[C@@H](O)C3)c(=O)n12	22µM*
COCCN1Cc2ccc(NCc3ccccc3)nc2C(C)(C(=O)Nc2cccnc2)C1 (stereo not given)	32µM*
O=C(O)CCC(NS(=O)(=O)c1ccc(Cl)cc1)C(=O)O (stereo not given)	i
O=C(CCc1nc2ccccc2[nH]1)N1CCCC(Cc2noc(-c3ccccc3)n2)C1 (stereo not given)	i
COc1ccccc1CCNC(=O)c1csc(NC(C)C)n1	i
CCOC(=O)c1ccccc1NC(=O)Cn1c(N(C)Cc2ccccc2)nc(C)cc1=O	16µM*
NC(=O)N/N=C/c1cccc([N+](=O)[O-])c1	i
Cc1ccc(-n2c(SCC(=O)NC(=O)NC(C)C)nnc2N2CCCCC2)cc1	i
COc1ccc(CN2CCC3(Cc4ccccc4CNC3=O)C2)c(O)c1 (stereo not given)	i
CCc1nc2cc(NC(=O)Cn3c(C)nc4ccccc4c3=O)ccc2o1	i
Cc1ccc(CN(CC(=O)N2CCc3ccccc3C2)S(=O)(=O)c2ccc(Cl)cc2)cc1	i
COc1ccc(NC(C)=O)cc1NC(=O)Cc1ccc(OC)c(OC)c1	i
COc1ccc(C(=O)NCC(=O)N2CCCCCCNC(=O)CC2c2ccccc2)cc1 (stereo not given)	i
CCOC(=O)C(NC(=O)c1ccccc1)C(=O)OCC	i
Cn1nc(C(=O)NC2CCCCCCC2)c(Cl)c1C(F)(F)F	i
Cc1cccc(CNC(=O)c2c(C)noc2-c2ccc3c(c2)OCO3)c1	32µM*
CN(CC(=O)Nc1ccc(OC(F)(F)F)cc1)C(=O)c1n[nH]c2ccccc12	i
O=C(c1ccccc1)N1CC2(CCCN2C2COC2)Cc2ccccc21 (stereo not given)	i
Cc1ccc(C(=O)Nc2cccc(-c3nc4ccccc4s3)c2C)c(C)c1	i
CC(=O)N1C[C@@H]2CCCN3CCC[C@@H]([C@H]23)[C@H]1CCCC(=O)N1CCN(c2ccccn2)CC1	32µM*
Cc1ccc(C)c(NC(=O)[C@H]2CCC[C@H]2NC(=O)c2ccncc2)c1	i
COc1cccc(NC(=O)N2CC[C@@H](CC(=O)O)[C@@H](CC3=NCCc4ccc(C(C)(C)C)cc43)C2)c1	i
Cc1cccc(-c2nocc2CCC(=O)N2CCN(c3cccc(C)c3)CC2)c1	i
O=C(CCn1nc(-c2ccccc2)c2ccccc2c1=O)NC1CCCCC1	i
SMILES	KDM5B inhibitor
CCOCC1(C)COc2ccc(C(=O)Nc3ccc(Cl)cc3)cc2N1 (stereo not given)	28µM*
CCOc1ccc(-c2cc(=O)c3ccccc3o2)cc1	i
CNS(=O)(=O)c1ccc(Oc2ccc3ccc(=O)oc3c2)c([N+](=O)[O-])c1	i
Cn1cc2c3c(cccc31)CN(C(=O)c1ccccc1Cl)CC2	i
CN(C)c1cccc(C(=O)N2CCC3(CC2)NC(=O)N(c2cccc(F)c2)N3)c1	i
CCN1c2cc(C(=O)Nc3ccc(Cl)c(Cl)c3)ccc2C(=O)N2CCCCCC21 (stereo not given)	i
CC(=O)N1CC(CO)C2(CCN(C(=O)Cc3ccccc3Cl)CC2)C1 (stereo not given)	i
CS(=O)(=O)c1cc(C(=O)NCCc2cccs2)ccc1Cl	i
O=C(NCc1ccccn1)c1nc(-c2cccnc2)c2ccccn12	i
CC1=C(C(=O)Nc2cc(C)cc(C)c2)C2(CCCCCC2)OC1=O	i
CCC(CO)NS(=O)(=O)c1cc(C)c(Cl)cc1Cl (stereo not given)	i
CCN(CC)CC[C@H]1CN(C(=O)Nc2ccccc2)CC[C@H]1CC(=O)O	i
CC(C)n1cc(CN2C[C@@H](COCC(N)=O)[C@H](c3ccncc3)C2)cn1	i
O=S(=O)(c1ccc(F)cc1)N1CCN(Cc2cccc3cccnc23)CC1	i
CC(=O)N1CCC(Nc2ncccc2-c2cc(-c3ccccc3)nc3c(C)noc23)CC1	20µM*
CNc1nc2c(s1)C(c1ccc(F)c(F)c1)CC(=O)N2 (stereo not given)	32µM*
CCOc1ccccc1C(=O)NCCc1noc(-c2ccccc2)n1	i
Cc1ccc(-c2ccc3nnc(CNC(=O)c4cccc(C(F)(F)F)c4)n3n2)cc1	32µM*
